In PubChem BioAssay (NCATS):
The source made the active and inactive calls. Calls follow the shape of the dose curve; as a rule, active = well fitted curve in the direction sought with a large enough effect; inconclusive = small, poorly fitted or top-dose-only effect, or another doubt; inactive = no such curve, though single readings can be large or run the other way.

The molecules below were run against Hexokinase-4 (Homo sapiens) + Glucokinase regulatory protein (Homo sapiens) (UniProt P35557+Q14397) (assay: qHTS assay for inhibitors of recombinant human GCK-GKRP interaction: Diaphorase-coupled assay (AID 743205)). Details: G6PDH/diaphorase resorufin fluorescence; series mostly up to 57.5 µM.
Hexokinase-4 (Homo sapiens) + Glucokinase regulatory protein (Homo sapiens), sequence (P35557 whole entry, looked up): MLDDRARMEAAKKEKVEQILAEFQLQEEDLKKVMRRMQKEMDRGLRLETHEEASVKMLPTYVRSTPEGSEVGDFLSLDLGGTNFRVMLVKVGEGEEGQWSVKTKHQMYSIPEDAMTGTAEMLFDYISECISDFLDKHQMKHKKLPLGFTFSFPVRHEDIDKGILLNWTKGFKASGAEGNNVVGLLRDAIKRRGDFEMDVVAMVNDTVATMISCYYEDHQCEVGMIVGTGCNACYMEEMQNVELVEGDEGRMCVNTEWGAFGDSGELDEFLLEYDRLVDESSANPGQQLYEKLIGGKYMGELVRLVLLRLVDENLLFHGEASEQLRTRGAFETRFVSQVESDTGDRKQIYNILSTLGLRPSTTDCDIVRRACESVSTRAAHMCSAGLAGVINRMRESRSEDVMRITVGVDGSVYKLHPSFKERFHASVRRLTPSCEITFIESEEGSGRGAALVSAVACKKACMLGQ
Hexokinase-4 (Homo sapiens) + Glucokinase regulatory protein (Homo sapiens), sequence (Q14397 whole entry, looked up): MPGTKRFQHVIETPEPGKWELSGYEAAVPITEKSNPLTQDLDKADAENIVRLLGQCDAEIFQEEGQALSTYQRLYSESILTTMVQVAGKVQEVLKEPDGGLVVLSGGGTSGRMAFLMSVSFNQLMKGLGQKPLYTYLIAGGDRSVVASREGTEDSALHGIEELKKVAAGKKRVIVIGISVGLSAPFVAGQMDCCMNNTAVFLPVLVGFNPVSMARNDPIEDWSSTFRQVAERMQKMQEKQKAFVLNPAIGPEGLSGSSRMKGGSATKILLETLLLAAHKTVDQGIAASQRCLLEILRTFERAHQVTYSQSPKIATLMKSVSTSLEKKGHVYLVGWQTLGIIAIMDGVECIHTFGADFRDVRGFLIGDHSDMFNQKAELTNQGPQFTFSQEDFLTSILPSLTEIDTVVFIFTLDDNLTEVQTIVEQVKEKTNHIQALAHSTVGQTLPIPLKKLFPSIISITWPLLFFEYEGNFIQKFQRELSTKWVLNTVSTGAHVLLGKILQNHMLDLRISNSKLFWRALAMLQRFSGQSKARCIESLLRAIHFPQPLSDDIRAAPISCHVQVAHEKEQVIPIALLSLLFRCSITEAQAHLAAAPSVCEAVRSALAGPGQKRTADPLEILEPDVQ
Description: Glucokinase (GCK) is a glucose sensor in hepatocytes and pancreatic beta-cells. Hepatic GCK is regulated by glucokinase regulatory protein (GKRP), which is predominantly localized to the liver. GKRP binds to GCK inhibiting its activity in the fasting state while in the presence of glucose the GKRP is displaced. There is an additional layer of regulation by fructose 1-phosphate and fructose 6-phosphate, which inhibit and enhance the GCK-GKRP interaction, respectively. GCK plays a role in glucose homeostasis and there is an interest in the development of strategies to activate GCK to lower blood glucose levels in type 2 diabetes. To date the majority of effort has focused on direct activation of GCK and the assays developed herein look to activate GCK by inhibiting its binding to GKRP. A compound that inhibits the interaction of GCK with GKRP could be important for the treatment of diabetes and can also be used as a tool compound to further elucidate GCK-GKRP biology. To that end, we have developed a sensitive HTS biochemical assay where in GCK activity is coupled to G6PDH and Diaphorase to interrogate the GCK-GKRP interaction. This assay was screened against a small compound library to look for modulators of activity.
2 uL of substrate (columns 1-48) are dispensed into Greiner, black solid-bottom 1536-well assay plates. Compounds (23 nL) are then transferred via Kalypsys pin tool equipped with 1536-pin array (10 nL slotted pins, V&P Scientific, San Diego, CA). The library compounds are in columns 5-48 and columns 1-4 serve as controls with DMSO in columns 1 and 3 and 26 mM 1:1.5 fold serial of gluckokinase activator (GKA-EMD) in column 2 and 26 mM of the glucokinase activator (GKA-EMD) in column 4. Following addition of compound and a 20 minute incubation, 1 uL of enzyme mix (GST-GCK, FLAG-GKRP and diaphorase) is added to columns 1, 2, 4-48 and 1 uL of no enzyme mix (FLAG-GKRP and diaphorase) is added to column 3 and the fluorescent product resorufin generated from resazurin was monitored on a Viewlux (PerkinElmer, Shelton, CT, USA) with excitation at 525 nm and emission at 590 nm in kinetic mode where the plate was read every minute for 30 minutes. The final concentration of reagents in the reaction are 25 mM Hepes pH 7.6, 25 mM KCl, 2 mM MgCl2, 1.4 mM 2-mercaptoethanol, 0.025% BSA, 0.01% Tween-20, 0.15 mM NADP+, 5 mM glucose, 0.4 mM ATP, 4 U/ml G6PDH, 0.1 mM resazurin, 10 nM GST-GCK, 10 nM FLAG-GKRP, diaphorase (0.1 mg/mL). Data are normalized to DMSO-treated control columns with (maximum signal) and without (minimum signal) enzyme.
In the case of `CCN(CC)CCn1c(=O)c(Cc2ccc(OC)cc2)nc2ccccc21`, the outcome is reported as “inactive”.
In the case of `CC1=C(C(=O)O)N2C(=O)[C@@H](NC(=O)C(N)c3ccccc3)[C@H]2SC1` (some centres not stated), the outcome is reported as “inactive”.
For `CC1CC2C3CCC4=CC(=O)C=C[C@]4(C)[C@@]3(F)[C@@H](O)C[C@]2(C)[C@@]1(O)C(=O)CO` (some centres not stated), the outcome was “inactive”.
In the case of `CC(=O)[C@H]1CC[C@H]2[C@@H]3CCC4=CC(=O)CC[C@]4(C)[C@H]3CC[C@]12C`, the outcome is reported as “inactive”.
`CCN(CC)CC#CCOC(=O)C(O)(c1ccccc1)C1CCCCC1` (configuration not stated) was tested, and the outcome was “inactive”.
For `CC(C)NCC(O)c1ccc(NS(C)(=O)=O)cc1` (configuration not stated), the outcome was “inactive”.
With `NC(=O)c1cccc(N)c1` the outcome was “inactive”.
`CCCCS(=N)(=O)CCC(N)C(=O)O` (configuration not stated) was tested, and the outcome was “inactive”.
For `NC(=O)c1ccc2[nH]ccc2c1`, the outcome was “inactive”.
For `OCc1ccc(-c2nn(Cc3ccccc3)c3ccccc23)o1`, the outcome was “inactive”.
`COc1cc2ncnc(Nc3cccc(Cl)c3)c2cc1OC` was tested, and the outcome was “inactive”.
With `COc1cc2nc(N3CCCN(C)CC3)nc(NC3CCN(Cc4ccccc4)CC3)c2cc1OC` the outcome was “inactive”.
In the case of `N[C@@H](Cc1ccc(O)c(O)c1)C(=O)O`, the outcome is reported as “inactive”.
With `Cc1ccc(S(=O)(=O)N[C@@H](Cc2ccccc2)C(=O)CCl)cc1` the outcome was “inactive”.
`CCN1CCCC1CNC(=O)c1cc(S(N)(=O)=O)ccc1OC` (configuration not stated) was tested, and the outcome was “inactive”.
`Nc1nc(N)c2nc(CNc3ccc(C(=O)NC(CCC(=O)O)C(=O)O)cc3)cnc2n1` (configuration not stated) was tested, and the outcome was “inactive”.
In the case of `O=C(O)C1CCCN(CCC=C(c2ccccc2)c2ccccc2)C1` (configuration not stated), the outcome is reported as “inactive”.
